Test results published in the supplement of paper PMC8728848.
About 410 targets per protein were measured; listed, in parts, are those with the strongest signals and a random draw of the rest.

What was measured:
Test in all cases: glycan array binding signal (z-score within array); higher = stronger binding
Settings in all cases: glycan notation: IUPAC condensed, linker removed
Fuc(a1-2)Gal(b1-4)Glc6S = target: Fuc(a1-2)Gal(b1-4)Glc6S
Summary of the method: (§1)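 Columns mapping to the same glycan were averaged after glycan names were converted to IUPAC-condensed notation. The data come from 3228 arrays in the Consortium for Functional Glycomics database, limited to those with an available protein sequence. Binding is reported as a within-array Z-score averaged across arrays of one protein sequence and across linkers.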

[1] = target: Fuc(a1-2)[Gal(a1-3)]Gal(b1-4)GlcNAc
Summary of the method: as §1

[2] = target: Fuc(a1-3)[Gal3S(b1-4)]Glc
Summary of the method: as §1

[3] = target: Gal(b1-3)GalNAc(b1-3)Gal(b1-4)Glc
Summary of the method: as §1

[4] = target: Gal(b1-3)[Neu5Ac(a2-6)]GalNAc
Summary of the method: as §1

Gal3S(b1-4)Glc6S = target: Gal3S(b1-4)Glc6S
Summary of the method: as §1

Gal3S(b1-4)GlcNAc6S = target: Gal3S(b1-4)GlcNAc6S
Summary of the method: as §1

Gal3S6S(b1-4)GlcNAc6S = target: Gal3S6S(b1-4)GlcNAc6S
Summary of the method: as §1

Gal4S6S(b1-4)GlcNAc = target: Gal4S6S(b1-4)GlcNAc
Summary of the method: as §1

Gal6S(b1-4)Glc6S = target: Gal6S(b1-4)Glc6S
Summary of the method: as §1

GlcA(b1-6)Gal = target: GlcA(b1-6)Gal
Summary of the method: as §1

[5] = target: GlcNAc(b1-3)Gal(b1-3)GalNAc
Summary of the method: as §1

[6] = target: GlcNAc(b1-3)[GlcNAc(b1-6)]Gal(b1-4)GlcNAc
Summary of the method: as §1

[7] = target: GlcNAc(b1-3)[GlcNAc(b1-6)]GlcNAc
Summary of the method: as §1

[8] = target: GlcNAc(b1-4)Gal(b1-4)GlcNAc
Summary of the method: as §1

Man(a1-3)[Man(a1-6)]Man = target: Man(a1-3)[Man(a1-6)]Man
Summary of the method: as §1

[9] = target: Man(a1-3)[Man(a1-6)]Man(a1-6)[Man(a1-3)]Man(b1-4)GlcNAc(b1-4)GlcNAc
Summary of the method: as §1

[10] = target: Neu5Ac(a2-3)Gal(b1-3)GalNAc
Summary of the method: as §1

[11] = target: Neu5Ac(a2-3)Gal6S(b1-4)GlcNAc
Summary of the method: as §1

[12] = target: Neu5Gc(a2-3)Gal(b1-4)[Fuc(a1-4)]GlcNAc
Summary of the method: as §1

B1: Annexin-A1 (Mus musculus), P10107 (protein)
chain: MAMVSEFLKQARFLENQEQEYVQAVKSYKGGPGSAVSPYPSFNVSSDVAALHKAIMVKGVDEATIIDILTKRTNAQRQQIKAAYLQENGKPLDEVLRKALTGHLEEVVLAMLKTPAQFDADELRGAMKGLGTDEDTLIEILTTRSNEQIREINRVYREELKRDLAKDITSDTSGDFRKALLALAKGDRCQDLSVNQDLADTDARALYEAGERRKGTDVNVFTTILTSRSFPHLRRVFQNYGKYSQHDMNKALDLELKGDIEKCLTTIVKCATSTPAFFAEKLYEAMKGAGTRHKALIRIMVSRSEIDMNEIKVFYQKKYGISLCQAILDETKGDYEKILVALCGGN
Fuc(a1-2)Gal(b1-4)Glc6S
  glycan array binding signal (z-score): 1.79
[1]
  glycan array binding signal (z-score): -0.684
[2]
  glycan array binding signal (z-score): -0.177
[3]
  glycan array binding signal (z-score): -0.151
[4]
  glycan array binding signal (z-score): -0.343
Gal3S(b1-4)Glc6S
  glycan array binding signal (z-score): 3.21
Gal3S(b1-4)GlcNAc6S
  glycan array binding signal (z-score): 1.83
Gal3S6S(b1-4)GlcNAc6S
  glycan array binding signal (z-score): 7.38
Gal4S6S(b1-4)GlcNAc
  glycan array binding signal (z-score): 1.13
Gal6S(b1-4)Glc6S
  glycan array binding signal (z-score): 3.55
GlcA(b1-6)Gal
  glycan array binding signal (z-score): 0.482
[5]
  glycan array binding signal (z-score): -0.049
[6]
  glycan array binding signal (z-score): -0.758
[7]
  glycan array binding signal (z-score): -0.452
[8]
  glycan array binding signal (z-score): -0.318
Man(a1-3)[Man(a1-6)]Man
  glycan array binding signal (z-score): -0.165
[9]
  glycan array binding signal (z-score): -0.176
[10]
  glycan array binding signal (z-score): -0.573
[11]
  glycan array binding signal (z-score): -0.076
[12]
  glycan array binding signal (z-score): -0.436
